# Compound activity deposited in PubChem by National Center for Advancing Translational Sciences (NCATS).
# HT1080-NT tox: kills 2HG-producing HT-1080-NT fibrosarcoma cells | Potency, µM (highest dose often 46.1 µM), for the others: at the highest dose activity, negative = less viability, most hits filed as cytotoxic | AID 686970 | HT-1080-NT fibrosarcoma viability, CellTiter-Glo ATP luminescence, 48 h | hit rate 1.6% among 360,000;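 also: NT is the 2HG producing partner of a matched IDH1 knockdown line; potency is read from the fitted curve at half-maximal effect; 0% = DMSO-treated cells and -100% = media-only wells without cells; nearly all actives have a fitted effect of over 55% in size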
#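 Luminescent CellTiter-Glo readout after 48 hours of compound exposure at 37 degrees C defined viability of HT-1080-NT cells. Activity was normalized to DMSO wells and cell-free media wells; concentration-response curves were fitted and assigned curve classes.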
# HT1080 IDH1KD tx: toxicity to HT-1080 IDH1 knockdown cells (counter line); HT-1080 IDH1 knockdown viability, ATP luminescence, 48 h; Potency, µM (series often up to 46.1 µM), inactives show top-dose activity, negative = toxicity, hits mostly cytotoxic; hit rate 2% among 360,000; AID 686971;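 also: potency is read from the fitted curve at half-maximal effect; 0% = DMSO wells and -100% = cell-free medium wells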
#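 Cytotoxicity counter-line: IDH1KD HT-1080, 48 h, CellTiter-Glo. Curves classed by r2, magnitude and activity.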
# IL-1B inflam inh: inhibitors of inflammasome signaling (IL-1 beta secretion); THP-1 LPS/ATP IL-1B secretion, AlphaLISA, 16 h; hits give low values; activity change, % at 57.5 µM; hit rate 4.7% among 360,000; in the data active = activity change below about -50%; inconclusive = mostly about -30% to -49%
#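 THP-1 cells pretreated 1 hr with compounds (up to 57.5 uM final), then stimulated with LPS (250 ng/mL final) plus ATP (1.25 mM final); secreted IL-1B measured by AlphaLISA after 16 hr, decreased signal indicating inhibition.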
# KB-3-1 cytotox: KB-3-1 parental cell cytotoxicity; KB-3-1 viability, CellTiter-Glo ATP luminescence, 72 h; Potency, µM (highest dose often 46.1 µM), hits mostly cytotoxic; hit rate 1.4% among 400,000; AID 1347075; also: potency is read from the fitted curve at half-maximal effect; nearly all actives have a fitted effect of over 60% in size
#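 Parental KB-3-1 adenocarcinoma cells in phenol-red-free DMEM with 10% FBS were pin-treated with compounds at several concentrations, incubated 72 h at 37 °C, and viability read by CellTiter-Glo luminescence; concentration-effect curves were fitted after normalization.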
# KB-V1 cytotox: kills drug-selected multidrug resistant KB-V1 cells; KB-V1 MDR cells viability, CellTiter-Glo, 72 h; Potency, µM (titrated, usually from 46.1 µM), hits mostly cytotoxic; hit rate 3.4% among 400,000; also: potency is read from the fitted curve at half-maximal effect; nearly all actives have a fitted effect of over 60% in size
#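 Readout: CellTiter-Glo luminescence, 10 min after addition. Cells: KB-V1 MDR subline, 72 h at 37 degrees C with compound. Analysis: corrected, normalized data fitted to concentration-effect curves.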
# * hit, by the source's call; i = inactive; u = inconclusive; x = not tested or not shown. Rows were chosen to be rich in hits. Some 8.8% of all compounds tested hit in one or more screens of this group. Unless noted, calls follow the shape of the dose curve; as a rule, active = well fitted curve in the direction sought with a large enough effect; inconclusive = small, poorly fitted or top-dose-only effect, or another doubt; inactive = no such curve, though single readings can be large; an effect the other way counts as inactive or inconclusive. Unless noted, % is scaled to controls: 0 for no effect and ±100 for the full control effect.
SMILES,HT1080-NT tox,HT1080 IDH1KD tx,IL-1B inflam inh,KB-3-1 cytotox,KB-V1 cytotox
O=C(N/N=C/c1ccc([N+](=O)[O-])o1)c1cc(-c2ccc(-c3ccccc3)cc2)nc2ccccc12,u,u,-8,u,i
Cc1cc(NC(=O)CSCC(=O)Nc2cc(Cl)ccc2N2CCN(C)CC2)no1,-1%,-2%,-7,i,i
CCc1cccc(C)c1NC(=O)CN1C(=O)C2(SCC(=O)N2c2cccc(F)c2)c2ccccc21 (configuration not stated),x,x,x,i,i
Cc1oc(-c2ccc(Cl)cc2)nc1CN1CCCC(C(=O)NCc2ccco2)C1 (configuration not stated),0%,-14%,-51*,u,u
CN(C)CCCN(C(=O)c1ccc(S(=O)(=O)N(C)C)cc1)c1nc2cc3c(cc2s1)OCO3,-18%,-12%,-24,i,i
COc1ccc(OC)c(/C=C/c2ccnc3ccccc23)c1,u,u,-76*,u,5.2µM*
O=C(CN1CCC(C(O)(c2ccccc2)c2ccccc2)CC1)Nc1cc(Cl)ccc1Cl,-9%,-16%,-67*,i,18µM*
O=C(NNc1nc(-c2ccc(Cl)cc2)cs1)c1ccco1,-16%,u,-27,u,21µM*
O=C(O)CCCCCNC(=O)Cn1nnc2ccccc2c1=O,-6%,11%,-9,i,i
Cc1cccc(NC(=O)CN(C2=NC3CS(=O)(=O)CC3S2)c2ccccc2F)c1 (configuration not stated),-4%,1%,-23,i,i
C=C1C=C(C)n2ncc(C(=O)Nc3ccc(C)cn3)c2N1,16%,18%,x,x,x
CCc1cc(C(=O)OC)c(NC(=O)c2ccoc2C)s1,19%,19%,-12,i,i
Cc1cccc(-n2ncc3c(N4CCCc5ccccc54)ncnc32)c1,u,u,13,u,8.2µM*
COc1ccc(/C=C2\CN(Cc3ccccc3)C/C(=C\c3ccc(OC)c(O)c3)C2=O)cc1O,u,2.3µM*,-99*,5.2µM*,i
Cc1cc(-c2nnc(CCC(=O)NC(C)(C)C34CC5CC(CC(C5)C3)C4)o2)no1,3%,-2%,32,i,i
CCSc1nc(-c2ccccc2)nc(C(Cl)Cl)n1,u,u,-24,5.2µM*,i
Cn1ncc([N+](=O)[O-])c1C(=O)N/N=C/c1cccc([N+](=O)[O-])c1,-12%,-22%,-2,i,i
COC(=O)c1cc(S(=O)(=O)N(Cc2ccccc2)C(C)(C)C)c[nH]1,u,23µM*,46,u,i
COc1ccc(Cl)cc1NC(=S)N1CCN(c2ccccn2)CC1,0%,-10%,-10,i,i
CCOc1ccc(NC(=O)CN2CCN(C3c4ccccc4-c4ccccc43)CC2)cc1,0%,-9%,-7,i,18µM*
CCc1cc(/C=C/c2ccnc3ccccc23)ccc1N(C)C,x,x,x,6.5µM*,u
CC(=O)Nc1ccc2c(c1)-c1ccc(F)cc1C2,0%,-2%,15,i,i
CCC1Nc2ncnc(N3CCc4ccccc4C3)c2N(Cc2ccc(Br)cc2)C1=O (configuration not stated),u,u,-95*,u,u
Cc1ccc(CCC(=O)Nc2ncc(Cc3cccc(Cl)c3Cl)s2)o1,0.73µM*,u,14,0.12µM*,0.52µM*
CCOC(=O)N1CCN(C(=O)CN(c2ccc(OCc3ccccc3)cc2)S(C)(=O)=O)CC1,4%,-23%,-14,i,5.2µM*
O=C(NC(=S)Nc1ccc(S(=O)(=O)N2CCCCC2)cc1)c1cccs1,-8%,-5%,0,u,3.3µM*
NC(=O)c1cc2c3ccccc3ccn2c1-c1ccccc1,1.6µM*,u,-91*,1.2µM*,0.65µM*
Cc1ccc(C)c(C(=O)COC(=O)c2ccccc2N2C(=O)C3C4CCC(C4)C3C2=O)c1 (configuration not stated),0%,-3%,-11,i,4.1µM*
O=c1cc(-c2ccccc2)nc(Sc2ccc([N+](=O)[O-])cc2[N+](=O)[O-])[nH]1,-1%,-24%,-63*,i,i
